# Data reported in PubChem BioAssay AID504915 (The Scripps Research Institute Molecular Screening Center, 2011).
# Some of the results follow. Unmarked numbers belong to inactive results. Activity calls are given as the source filed them. No stated cut-off is given here; in the data, active means activation above about 17%; inactive means the rest.
# Target: 5-hydroxytryptamine receptor 5A (Homo sapiens) (UniProt P47898)
# Test: HTR5A agonists, retest of hits, confirmation, cell-based, luminescence (AID 504915);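 further: 0% = cells with vehicle only and 100% = full reference agonist response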
# Settings: HTR5A agonist cell assay, at 9.3 µM, stronger effect = higher value
# 5-hydroxytryptamine receptor 5A (Homo sapiens), sequence (P47898 whole entry, looked up): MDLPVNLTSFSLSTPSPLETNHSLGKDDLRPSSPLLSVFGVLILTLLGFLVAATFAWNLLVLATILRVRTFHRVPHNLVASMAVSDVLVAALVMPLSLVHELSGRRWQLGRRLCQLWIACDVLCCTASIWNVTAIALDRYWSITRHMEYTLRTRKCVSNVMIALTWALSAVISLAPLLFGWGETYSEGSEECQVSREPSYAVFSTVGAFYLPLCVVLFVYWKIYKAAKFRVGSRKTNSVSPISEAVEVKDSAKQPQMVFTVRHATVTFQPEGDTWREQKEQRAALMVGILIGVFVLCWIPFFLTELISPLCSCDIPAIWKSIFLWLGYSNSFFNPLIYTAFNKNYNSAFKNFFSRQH
row,SMILES,activation
1,COc1c(Cl)cc(C(=O)Nc2ccc(Cl)cn2)cc1Cl,4.5%
2,CC(NC(=O)c1cc(-c2ccccc2)on1)c1ccccc1 (stereo not given),-0.01%
3,Cc1c(C(=O)OCC(=O)N(CCC#N)c2ccccc2)oc2c1ccc1ccccc12,61.4% (active)
4,CCC(C)NC(=O)CCCc1ccccc1 (stereo not given),0.89%
5,C/C(=N\NC(=O)CNc1cccc2ccccc12)c1ccc(Br)s1,1.77%
6,Cc1ccc(CN2CCN(Cc3ccc(OCCO)cc3)CC2CCO)o1 (stereo not given),2.89%
7,CN(c1ccccc1)S(=O)(=O)c1cc(C(=O)N2CCN(c3ncccn3)CC2)ccc1Cl,-3.34%
8,Cc1ccc(-c2csc(SCC(=O)Nc3cc(C)on3)n2)cc1,2.91%
9,Cc1ccccc1CN1CCN(CC(=O)NCc2ccccn2)C1=O,3.7%
10,COC(=O)c1cc(S(=O)(=O)N2CCN(c3cc(C)ccc3C)CC2)c[nH]1,0.19%
11,c1cc(-c2nn[nH]n2)ccc1CN1CCCCC1,-1.04%
12,O=C(c1cccnc1)N(c1cc2sc(=O)oc2c2ccccc12)S(=O)(=O)c1ccccc1,2.35%
13,COc1ccccc1S(=O)(=O)NCc1ccc(C(=O)N(C)Cc2ccc(F)cc2)cc1,-2.33%
14,CNc1nnc(-c2ccco2)s1,0.94%
15,CC1CCN(S(=O)(=O)c2nnc(NC(=O)COc3ccccc3F)s2)CC1,-0.56%
16,CCN(CC(=O)Nc1cccc(S(=O)(=O)N2CCCCC2)c1)Cc1ccccc1,1.96%
17,CN1c2ccc(C=O)c3c(C=O)ccc(c23)N(C)C1(C)C,-0.75%
18,CC(C)CC(=O)N/C(N)=N/c1nc2ccccc2s1,-0.51%
19,COc1ccc(S(=O)(=O)N2CCN(CC(=O)N3c4ccccc4CC3C)CC2)cc1OC (stereo not given),5.85%
20,COc1cccc(OCC(=O)Nc2ccccc2C(N)=O)c1,26.9% (active)
21,COc1ccc2[nH]cc(CCN3C(=O)c4ccc(C(=O)O)cc4C3=O)c2c1,-2.36%
22,O=C(CC1Nc2ccccc2NC1=O)Nc1ccccc1 (stereo not given),3.07%
23,COc1ccc(C(=O)O/N=C(\N)Cc2ccc(Cl)cc2Cl)cc1OC,10.9%
24,c1ccc(-n2nc3ccccc3n2)cc1,1.33%
25,CC1(C)C2CCC1(CS(=O)(=O)NCCc1c[nH]c3ccccc13)C(=O)C2 (stereo not given),35.4% (active)
